Among the test systems are EKVX NSCLC; SN12C renal; UO-31 renal; TK-10 renal; ACHN renal; CAKI-1 renal; A498 renal; CCRF-CEM leukemia; MOLT-4 leukemia; SR leukemia; OVCAR-8 ovarian; OVCAR-5 ovarian; OVCAR-4 ovarian; SK-OV-3 ovarian; IGROV1 ovarian; OVCAR-3 ovarian; HS 578T breast; NCI/ADR-RES ovarian; T-47D breast; RPMI-8226 leukemia.
What all share (assay): NCI-60 one-dose screen, 48 h (100 = growth as untreated, 0 = no growth, -100 = all killed)
Common to all, as to settings: 10 µM unless noted

The panel holds about 83,000 compounds, 20% with a hit somewhere; the sample as a whole holds those more often.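 Note: values are percent growth. 100 is the growth of untreated cells, values between 100 and 0 indicate rising inhibition; between -100 and 0 indicates cell death.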 Unmarked numbers belong to inactive results. The source made the active and inactive calls. The calls were made as follows: active = growth percent below 10; inactive = the rest.

As to `Cc1cccc(/C=C/c2nn3c(-c4ccco4)nnc3s2)c1`, the growth was 81.3% in the experiment with EKVX NSCLC; 94.8% in the experiment on SN12C renal; 83.7% in the experiment with UO-31 renal; 101% in the experiment with TK-10 renal; 102% with ACHN renal; 91.4% in the experiment with CAKI-1 renal. Also, the growth was 77.5% with A498 renal; 99.4% with CCRF-CEM leukemia; 104% in the experiment with MOLT-4 leukemia; 79% with SR leukemia; 100% in the experiment on OVCAR-8 ovarian; 98.2% in the experiment on OVCAR-5 ovarian. Further, the growth in the experiment with OVCAR-4 ovarian is 98.7%; in the experiment with SK-OV-3 ovarian it was 114%; in the experiment with IGROV1 ovarian, 98.6%; in the experiment with OVCAR-3 ovarian it was 110%; in the experiment on HS 578T breast, 106%; in the experiment on NCI/ADR-RES ovarian, 91.6%. For the same compound, in the experiment on T-47D breast, the growth was 89.2%.

As for `O=C(CSc1nc2sc3c(c2c(=O)n1-c1ccc(Cl)cc1)CCCC3)N/N=C/c1ccc(F)cc1`, the growth with EKVX NSCLC was 90.3%; in the experiment with SN12C renal it was 97.1%; in the experiment with UO-31 renal it was 83.2%; with TK-10 renal, 125%; in the experiment on ACHN renal, 108%; in the experiment on CAKI-1 renal it was 98%. The growth in the experiment with A498 renal is 96.8%; in the experiment on CCRF-CEM leukemia, 65.9%; with MOLT-4 leukemia, 69.3%; with SR leukemia it was 39.6%; in the experiment on RPMI-8226 leukemia, 97.2%; in the experiment with OVCAR-8 ovarian it was 96.7%. In addition, the growth with OVCAR-5 ovarian is 106%; in the experiment with OVCAR-4 ovarian, 89.8%; in the experiment on SK-OV-3 ovarian, 116%; in the experiment with IGROV1 ovarian it was 104%; with OVCAR-3 ovarian, 133%; with HS 578T breast, 115%. For the same compound, the growth in the experiment on NCI/ADR-RES ovarian was 104%; in the experiment with T-47D breast it was 109%.

For `Nc1cc(-c2c[nH]c3ccc(F)cc23)nc2cc(-c3c[nH]c4ccc(F)cc34)nn12`, the growth in the experiment on EKVX NSCLC is 78.2%; with SN12C renal, 99%; with UO-31 renal it was 75.8%; with TK-10 renal, 118%; with ACHN renal, 66.3%; in the experiment on CAKI-1 renal, 77.8%. The growth is 67.8% with A498 renal; 7.99% (active) with CCRF-CEM leukemia; 39% in the experiment on MOLT-4 leukemia; -22.1% (active) in the experiment on SR leukemia; 30.7% with RPMI-8226 leukemia; 89.8% in the experiment on OVCAR-8 ovarian. Also, the growth in the experiment on OVCAR-5 ovarian was 115%; in the experiment on OVCAR-4 ovarian, 96.1%; in the experiment on SK-OV-3 ovarian, 135%; in the experiment on IGROV1 ovarian, 94.8%; with OVCAR-3 ovarian it was 94.4%; in the experiment on HS 578T breast, 112%. Moreover, the growth was 93% in the experiment on NCI/ADR-RES ovarian and 81.7% in the experiment with T-47D breast.

`Cc1nc(-c2cc3ccccc3oc2=O)ccc1C(=O)/C=C/c1ccc(Cl)c(Cl)c1`: the growth in the experiment on EKVX NSCLC was 92.1%; with SN12C renal it was 99.8%; with UO-31 renal it was 89.4%; with TK-10 renal it was 117%; with ACHN renal it was 93.1%; in the experiment on CAKI-1 renal, 95.7%. Besides, the growth with A498 renal was 93.8%; in the experiment with CCRF-CEM leukemia it was 104%; in the experiment with MOLT-4 leukemia, 102%; in the experiment with RPMI-8226 leukemia, 101%; in the experiment on OVCAR-8 ovarian, 99.5%; with OVCAR-5 ovarian it was 113%. Further, the growth with OVCAR-4 ovarian was 107%; in the experiment on SK-OV-3 ovarian, 127%; in the experiment on IGROV1 ovarian, 104%; with OVCAR-3 ovarian, 111%; with HS 578T breast, 90.7%; in the experiment on NCI/ADR-RES ovarian, 105%. The growth in the experiment with T-47D breast is 104%.

For the compound `Cc1cc(C(=O)Nc2sc3c(c2C(N)=O)CCC(=O)C3)ccc1OCCN1CCCCC1`, the growth was 107% in the experiment on EKVX NSCLC; 92.5% in the experiment on SN12C renal; 94.8% in the experiment with UO-31 renal; 148% with TK-10 renal; 91.1% in the experiment with ACHN renal; 98.3% in the experiment with CAKI-1 renal. For the same compound, the growth was 120% in the experiment on A498 renal; 77.1% with CCRF-CEM leukemia; 51.9% in the experiment on MOLT-4 leukemia; 81.6% in the experiment with SR leukemia; 85.7% in the experiment with RPMI-8226 leukemia; 101% with OVCAR-8 ovarian. Moreover, the growth in the experiment with OVCAR-5 ovarian was 119%; with OVCAR-4 ovarian, 108%; in the experiment on IGROV1 ovarian, 91%; in the experiment with OVCAR-3 ovarian, 97.7%; with HS 578T breast it was 102%; in the experiment with T-47D breast, 89.4%.

Consider `COc1cc(-c2nc3ccc(-c4nnc(SCC(=O)Nc5ccc(C(C)=O)cc5)o4)cc3[nH]2)cc(OC)c1OC`, for which the growth in the experiment on EKVX NSCLC is 94%; with SN12C renal, 92.8%; in the experiment with UO-31 renal it was 85.2%; in the experiment with TK-10 renal, 121%; with ACHN renal, 98.9%; with CAKI-1 renal, 92.7%. The growth is 95.4% in the experiment on A498 renal; 104% with CCRF-CEM leukemia; 110% in the experiment on MOLT-4 leukemia; 96.5% with SR leukemia; 108% with RPMI-8226 leukemia; 94.9% with OVCAR-8 ovarian. Moreover, the growth was 99.9% with OVCAR-5 ovarian; 111% in the experiment with OVCAR-4 ovarian; 112% in the experiment on SK-OV-3 ovarian; 99.3% with IGROV1 ovarian; 119% in the experiment on OVCAR-3 ovarian; 103% with HS 578T breast. Further, the growth was 107% in the experiment on NCI/ADR-RES ovarian and 103% with T-47D breast.

For the compound `CN1C(=O)N(c2ccccc2)C2N=C(N/N=C/c3ccccc3)SC21` (stereo unspecified), the growth is 53.4% in the experiment on EKVX NSCLC; 38.5% in the experiment on SN12C renal; 47.4% in the experiment with UO-31 renal; 61.7% with TK-10 renal; 49.1% in the experiment on ACHN renal; 41.9% in the experiment on CAKI-1 renal. For the same compound, the growth is -18.8% (active) in the experiment on A498 renal; 17.1% with CCRF-CEM leukemia; 25.5% with MOLT-4 leukemia; 13.6% in the experiment with SR leukemia; 22.5% with RPMI-8226 leukemia; 25.7% in the experiment on OVCAR-8 ovarian. The growth with OVCAR-5 ovarian was 35.1%; with OVCAR-4 ovarian, 68.3%; in the experiment with SK-OV-3 ovarian, 37.1%; in the experiment on IGROV1 ovarian, 38.2%; with OVCAR-3 ovarian it was 13.2%; in the experiment on HS 578T breast, 2.36% (active). For the same compound, the growth in the experiment with NCI/ADR-RES ovarian was 30.7%; in the experiment with T-47D breast, 32.6%.

As to `O=c1[nH]c2ccccc2cc1CSc1ccccc1Nc1nccc(-c2ccc(C(F)(F)F)cc2)n1`, the growth in the experiment with EKVX NSCLC is 64.7%; in the experiment with SN12C renal, 70.3%; in the experiment with UO-31 renal it was 72.3%; in the experiment on TK-10 renal it was 112%; in the experiment with ACHN renal, 48%; with CAKI-1 renal, 64.4%. Also, the growth in the experiment with A498 renal was 85.5%; in the experiment on CCRF-CEM leukemia, 87.4%; in the experiment on MOLT-4 leukemia, 63.5%; in the experiment with SR leukemia, 53.7%; with RPMI-8226 leukemia, 62.6%; in the experiment on OVCAR-8 ovarian it was 38.1%. In addition, the growth is 103% in the experiment on OVCAR-5 ovarian; 48.7% with OVCAR-4 ovarian; 117% in the experiment on SK-OV-3 ovarian; 67.8% with IGROV1 ovarian; 69.8% in the experiment with OVCAR-3 ovarian; 68.3% in the experiment on HS 578T breast. The growth with NCI/ADR-RES ovarian was 63.2%; with T-47D breast it was 66.7%.
